Here are results for 23 sequences from the OligoGym collection.
Further: reference of the scale not given here.

One assay has as its target C2orf82. Put plainly: pooled miR-30 sensor sort-seq; sequence = guide strand. The settings on record: shRNA.
For the sequence TGGTCCAGCCGCTCCTGCGCGG, the sensor-assay potency score (higher = more potent) was -1.68.

In turn, AACATCGTCTGTGAGCACCGCA gave a sensor-assay potency score (higher = more potent) of 0.28.

ACATCGTCTGTGAGCACCGCAG: the sensor-assay potency score (higher = more potent) was -1.82.

Sequence CTCCTGTGGAACATCGTCTGTG came in with a sensor-assay potency score (higher = more potent) of -1.6.

TCCTGTGGAACATCGTCTGTGA yielded a sensor-assay potency score (higher = more potent) of -0.191.

As to TTTCTCAGCGCGACGACCACGA, the sensor-assay potency score (higher = more potent) turned out to be 0.0474.

CTGTGGAACATCGTCTGTGAGC returned a sensor-assay potency score (higher = more potent) of -2.1.

For the sequence TCTCAGCGCGACGACCACGAGC, the sensor-assay potency score (higher = more potent) is -1.5.

In turn, TGGAACATCGTCTGTGAGCACC yielded a sensor-assay potency score (higher = more potent) of -1.29.

For TCGTCTGTGAGCACCGCAGGGG, the sensor-assay potency score (higher = more potent) is -0.778.

Regarding ACGAGCGCCAGCACCACGCAGG, the sensor-assay potency score (higher = more potent) was -1.89.

The target of a further assay is C3orf22. Described as above. Conditions: shRNA.
The sequence TCCTCCACTTCTTACTCTGGTG showed a sensor-assay potency score (higher = more potent) of -1.52.

TTCTTGGCAAAATTCTCCTGGG gave a sensor-assay potency score (higher = more potent) of -0.771.

For TCCACTTCTTACTCTGGTGAGA, the sensor-assay potency score (higher = more potent) was -1.65.

Sequence AACCTGTACGGAAACTTCTTGG returned a sensor-assay potency score (higher = more potent) of -1.12.

For TCTGTCAGCCACGACAACCTGT, the sensor-assay potency score (higher = more potent) was -0.668.

TGTACGGAAACTTCTTGGCAAA displayed a sensor-assay potency score (higher = more potent) of -1.61.

TTACTCTGGTGAGACTTCTTGC displayed a sensor-assay potency score (higher = more potent) of -0.146.

Turning to TTGGCACCAACCTCTTCTGCAG, the sensor-assay potency score (higher = more potent) is -0.633.

Turning to TTCGAGTCGTTTGTGACCTCCC, the sensor-assay potency score (higher = more potent) was 0.262.

Regarding AAAGGTTGCACAGTGGAGGTGG, the sensor-assay potency score (higher = more potent) is 1.05.

As for TTGCACAGTGGAGGTGGTGATG, the sensor-assay potency score (higher = more potent) is -1.21.

As for TTTATTAGCTTGGTGTAGCTTT, the sensor-assay potency score (higher = more potent) is 0.257.
